High-throughput results as filed in PubChem.
Shown are actives, neighbours in structure and some others; about 12% of the full set was active somewhere.
Pf growth 48h: inhibits P. falciparum growth in the first generation, 48 h. P. falciparum luciferase growth in erythrocytes, 48 h. Potency, µM (series often up to 28.7 µM), for the others: at the top dose activity change, negative = inhibition, usual class: inhibitors. 5.9% of 310,000 active. AID 504832; note: % is set by controls: 0 for no effect and ±100 for the full control effect
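Luciferase-expressing P. falciparum in infected erythrocytes (2% hematocrit, 0.1% parasitemia final) in RPMI 1640/0.5% Albumax were exposed to compound for 48 hours at 37 C, 5% CO2; growth read as luminescence.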
SARS PLP yeast: inhibitors of SARS-CoV papain-like protease in yeast. S. cerevisiae expressing SARS-CoV PLpro, growth rescue. Potency, µM (titrated, usually from 32.9 µM), without a hit: top-dose activity, positive = growth rescue, most hits filed as activators. 0.19% of 330,000 active; calls by dose curve; note: 0% is about no effect; nearly all actives have a fitted effect of over 55% in size
Sm TGR inh: S. mansoni TGR enzyme inhibition. Q962Y6. purified TGR, DTNB reduction, TNB absorbance 405 nm. Potency, µM (top dose mostly 114 µM), without a hit: at the top dose activity change, negative = inhibition, usual class: inhibitors. 3% of 360,000 active. AID 485364; note: % is set by controls: 0 for no effect and ±100 for the full control effect; nearly all actives have a fitted effect of over 60% in size
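TGR 20 nM + NADPH 100 uM (dispensed conc.), cpd preinc 15 min RT; start with NADPH (500 uM addition) then DTNB (15 mM addition). Kinetic TNB absorbance, 405 nm filter. Four-parameter Hill fit across titration.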
Pf growth 96h: P. falciparum growth inhibition at 96 hour, primary screen for plastid delayed-death inhibitors. Potency, µM (highest dose often 28.7 µM), for inactives: at the highest dose activity change, negative = inhibition, usual class: inhibitors. P. falciparum luciferase reporter growth, 96 h. 6.9% of 320,000 active; note: % is set by controls: 0 for no effect and ±100 for the full control effect
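Readout is luminescence from an integrated firefly luciferase in P. falciparum. Red cells, 2% hematocrit and 0.05% parasitemia final, were cultured with compound through two parasite generations (96 hours) at 37 C, 5% CO2.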
* hit, by the source's call; ? = inconclusive; nt = not tested or not shown; [ ] = another dose, or the depositor's remark. Unless noted, calls come from the whole dose curve; as a rule, active = well fitted curve in the direction sought with a large enough effect; inconclusive = small, poorly fitted or top-dose-only effect, or another doubt; inactive = no such curve, though single readings can be large; an effect the other way counts as inactive or inconclusive. Potency is the fitted concentration of half-maximal effect.

SMILES | Pf growth 48h | SARS PLP yeast | Sm TGR inh | Pf growth 96h
O=C1[C@@H]2CSC(c3ccc(Cl)cc3)N2C(=O)N1c1ccccc1 (stereo partly specified) | nt | nt | 8% | nt
COc1ccc(-c2oc3cc(OC)c(O)c(OC)c3c(=O)c2OC)cc1O | ? | 0% | -3% | 10µM*
O=C(COc1coc(CN2CCc3ccccc3C2)cc1=O)Nc1ccc([N+](=O)[O-])cc1 | ? | -7% | -2% | ?
COc1cccc2sc(N(Cc3cccnc3)C(=O)c3ccc(S(=O)(=O)N(C)C)cc3)nc12 | nt | nt | 14% | nt
CCCCS(=O)(=O)/C=C\C1C2C=CC(C2)C1S(=O)(=O)CCCC (stereo unspecified) | 7% | -2% | 2% | ?
CC1(C)CC(=O)C=C(c2cccc(O)c2)C1 | 40% | -6% | -1% | 38%
CCc1ccc(NC(=O)CSc2ccc3nnc(CCNS(=O)(=O)c4ccc(OC)cc4)n3n2)cc1 | nt | nt | 0% | nt
COc1cccc(C2C=C(c3ccc(Br)s3)Nc3ncnn32)c1OC (stereo unspecified) | ? | -7% | ? | 2.3µM*
Cc1ccc(Cc2c(C)nc3nc(SCC(=O)NCCCN4CCCCCC4)nn3c2C)cc1 | ? | 2% | ? | 10µM*
COc1ccc(-c2[nH]ncc2CN2CCSCC2)c(OC)c1 | -1% | -1% | 13% | 12µM*
CCOC(=O)c1cc(-c2ccccc2)sc1NC(=O)CSc1nncs1 | 16% | 17% | -18% | -11%
Cc1ccc(S(=O)(=O)/N=C2\C=C(Nc3cccc(C(=O)O)c3)C(=O)c3ccccc32)cc1 | 4.7µM* | -1% | -31% | -9%
COc1cc(OC)c(NC(=O)C(C)n2nc(-c3ccc(C)c(C)c3)ccc2=O)cc1Cl (stereo unspecified) | nt | nt | 1% | nt
Cc1cc(C)cc(N2C(N)=NC(N)=NC2c2ccccc2F)c1 (stereo unspecified) | 3.3µM* | 4% | 16% | 36%
Clc1ccc(-c2ccc(/C=N/Nc3cc(N4CCOCC4)nc(N4CCOCC4)n3)o2)cc1 | 9.3µM* | -53% | 0% | -2%
COc1cc(C(=O)Nc2ccccc2OCc2cc(=O)n3cc(C)sc3n2)cc(OC)c1OC | nt | nt | 4% | nt
COC(=O)C1=C(C)Nc2ncnn2C1c1ccc(C)o1 (stereo unspecified) | -13% | 4% | -3% | 10µM*
Cc1ccc(-c2cnc(N)n2C)cc1C | ? | -8% | -1% | 4.7µM*
O=C(NC(=S)NNC(=O)c1ccccc1O)c1ccc(F)cc1 | -16% | 3% | 4% | -28%
Cc1ccc(CN2CCN(CC(=O)N3CCc4ccccc4C3)C2=O)cc1 | -6% | 9% | 4% | 17µM*
CCOc1ccc(NC(=O)CN(C)C(=O)COc2cccc3c2OC(C)(C)C3)cc1OCC | 13µM* | -8% | -22% | ?
O=C(/C=C/c1ccc(Br)o1)NCCCN1CCOCC1 | -12% | 5% | 4.5µM* | 13%
CCCOc1nc2c(c(=O)n(C)c(=O)n2C)n1Cc1cccc2ccccc12 | 13µM* | -1% | -28% | nt
COCCN(CCOC)S(=O)(=O)c1ccc(NC(=O)c2cnccn2)cc1 | 8.3µM* | 11% | 4% | 9%
CCOc1ccccc1C1C(C(=O)Nc2ccccc2)=C(C)Nc2nc(SCC(=O)c3ccc(C)cc3)nn21 (stereo unspecified) | nt | nt | -5% | nt
SMILES | Pf growth 48h | SARS PLP yeast | Sm TGR inh | Pf growth 96h
COc1ccccc1/C=C(\C#N)c1nc(-c2cc3ccccc3oc2=O)cs1 | nt | nt | 1% | nt
CCc1ccc(C(O)(CC)C(CN2CCOCC2)c2ccccc2)cc1 (stereo unspecified) | 12µM* | 0% | -2% | 0%
OCCCNc1cc(-c2ccnc(Nc3cccc(Cl)c3)n2)ccn1 | 0.74µM* | -7% | 25% | 0.41µM*
CCc1ccc(CNC(=O)c2cnc(N3CCCCC3)c3ccccc23)cc1 | nt | nt | -4% | nt
CCN(CC)S(=O)(=O)c1ccc(OC)c(NC(=O)c2ccc3c(c2)OCO3)c1 | -17% | -1% | -3% | 11%
Cc1cc(C)cc(NC(=O)C2CCCN2S(=O)(=O)c2cccc3nsnc23)c1 (stereo unspecified) | nt | nt | 2% | nt
CCN(CC)c1nc2cc(OC)ccc2cc1C#N | ? | -2% | 35µM* | ?
Cc1ccc(C(=O)Nn2c(C)nc3ccccc3c2=O)cc1C | 15% | -3% | 1% | 13µM*
COc1ccccc1NC(=O)CN1CCCCC1 | -3% | 4% | 10% | 17%
CC(=O)C1(C)OC(N)=C(C#N)C(c2ccccc2)C1(C#N)C#N (stereo unspecified) | 7% | -3% | 11µM* | ?
O=C(COC(=O)/C=C/c1ccc(Br)o1)NCCCN1CCCC1=O | 4% | -1% | 32µM* | 9%
O=[N+]([O-])c1ccc(C2Nc3cccc4cccc(c34)N2)cc1 | -85% | -25% | 20µM* | 13µM*
COc1cccc(NC(=O)CSc2nc(C)c(Cc3ccccc3)c(=O)[nH]2)c1 | nt | nt | -3% | nt
CCCOc1ccccc1OCC(=O)Nc1ccc(S(=O)(=O)N2CCCC2)cc1 | -16% | -9% | 2% | ?
CS(=O)(=O)N1CCCC(C(=O)NCc2cccs2)C1 (stereo unspecified) | -4% | 5% | 25% | 5.9µM*
Cn1c(N)c(C(=O)CSc2nnc(Cc3cccs3)n2C2CC2)c(=O)n(C)c1=O | 5.2µM* | -3% | -1% | 3.3µM*
O=C(/C=C/NNC(=O)c1cccc(Br)c1)c1cccc(Br)c1 | 9.3µM* | -6% | -9% | nt
O=C(COc1ccc(Br)cc1CO)Nc1ccc(S(=O)(=O)N2CCCC2)cc1 | 9.3µM* | 4% | -7% | ?
CCc1nc2ccccc2c(C(=O)OCC(=O)N(CC(C)C)c2c(N)n(Cc3ccccc3)c(=O)[nH]c2=O)c1C | 12µM* | 0% | 0% | 9.3µM*
Cc1ccccc1C(=O)N1CCC(C(=O)Nc2ccccn2)CC1 | ? | 16% | 2% | 2%
CCOc1ccc(CCNC(=O)C(C)N2C(=O)CC(C)(C)Sc3ccccc32)cc1 (stereo unspecified) | ? | -2% | 8% | 59%
O=C(Nc1ccc(F)cc1)N1CCN(C/C=C/c2ccccc2)CC1 | ? | 2% | 2% | -8%
Cc1ccc(NS(=O)(=O)c2ccc(-c3cc(C)no3)cc2)c(Br)c1 | nt | nt | 7% | nt
CCOC(=O)c1c(SCC(=O)Nc2nc3ccccc3s2)nc(=O)[nH]c1C | nt | nt | -27% | nt
CCOc1cc(CNc2ccc(O)cc2)cc(Cl)c1OCc1ccccc1 | nt | nt | -19% | nt
SMILES | Pf growth 48h | SARS PLP yeast | Sm TGR inh | Pf growth 96h
O=C(NCCc1c[nH]c2ccccc12)OCCCCOC(=O)NCCc1c[nH]c2ccccc12 | 10µM* | -4% | -1% | ?
COc1ccc(N(C(=O)CCC(=O)Nc2cc(C)on2)C(C(=O)NC2CCCC2)c2ccco2)cc1 (stereo unspecified) | -5% | 0% | 25% | ?
COc1ccc(-n2ncc(C(=O)NCc3cccs3)c2C2CCN(C(=O)OC(C)(C)C)CC2)cc1 | nt | nt | 1% | nt
CCC(C)(C)n1nnnc1C(c1cccnc1)N1CCC(Cc2ccccc2)CC1 (stereo unspecified) | 11% | 1% | 4% | ?
COCCOc1ccc(C(F)(F)F)cc1NC(=O)COC(=O)C12CC3CC(CC(O)(C3)C1)C2 | 2.3µM* | -3% | 4% | ?
CN(C)CCCNC(=O)/C(=C\c1ccc(-c2ccc(Br)cc2)o1)NC(=O)c1ccccc1 | 10µM* | 12% | -4% | ?
CN(CCOc1ccc(-c2ccn(S(=O)(=O)c3ccc(Cl)cc3)n2)cc1)c1ccccn1 | 10µM* | -2% | 0% | 10µM*
